# Screens deposited in PubChem BioAssay by several laboratories.
# HSF1 inh: HSF1 inhibitors in luciferase reporter cells, primary screen, cell-based, NIH3T3, luminescence. NIH3T3-HGL HSE-luciferase, MG132-induced, luminescence 8 h; active compounds read low. activity change, negative = inhibition, % at 7.5 µM (by protocol). 300,000 compounds, 0.77% hits. AID 2098, 2009;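 active = more than half of replicate wells show activity change below -50%, luminescence cut by over half; inconclusive = some wells, but at most half, below -50%; inactive = no replicate well below -50%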;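 note: luciferase reports HSF-1 transcriptional activity via heat shock element; 0% = median of DMSO wells and -100% = zero luminescence signal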
# HSF1 activator: HSF-1 activators, primary screen, NIH3T3-HGL cells, MG132 stress, luminescence, single point. activation, % at 9 µM. NIH3T3-HGL HSF-1 luciferase reporter, 8 h; 100% = twice DMSO control signal. 300,000 compounds, 1.7% hits;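 active = mean replicate activation of at least 50% with a set share of replicates each reaching 50%; inconclusive = only one of those two conditions met; inactive = mean below 50% and too few replicates reaching it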;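 note: 0% = median of the neutral control wells and 100% = twice that signal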
# FXN GAA850 act: FXN promoter activators, primary screen, cell-based, luciferase luminescence, HEK293 lucGAA850; 360,000 compounds, 0.56% hits; activation, % at 6 µM; HEK293 lucGAA850 FXN promoter luciferase reporter, 24 h; percent of 10 µM SAHA response;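 active = activation above the average of all compounds screened plus 3 SD, cutoff fixed separately per campaign, cut at about 7.5% in these data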;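 note: 0% = DMSO wells and 100% = 10 µM SAHA wells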
# HSP90 refold inh: HSP90 inhibitors, primary screen, cell lysate, luminescence. Heat shock protein HSP 90 (rabbit reticulocyte lysate; luciferase refolding). Rabbit reticulocyte lysate, luciferase refolding luminescence, 3 h. inhibition, % at 5.6 µM. 290,000 compounds, 0.91% hits;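 active = inhibition above the screen-wide mean plus 3 SD, computed separately per campaign, cut at about 16% in these data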;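 note: 0% = DMSO wells and 100% = 60 µM geldanamycin wells; inhibitors lower the luminescence because luciferase stays unfolded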
# DAX1 inh: DAX1 (NR0B1) inhibitors, primary screen, cell-based, HEK293, Gal4-DAX1, luciferase luminescence; AID 504766, 2011; Nuclear receptor subfamily 0 group B member 1 (Homo sapiens), P51843; HEK293 Gal4-DAX1 luciferase reporter; inhibition, % at 6.75 µM; 340,000 compounds, 0.99% hits;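 active = inhibition above the mean over all tested compounds plus 3 SD, cut at about 4.2% in these data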;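 note: 0% = DAX1-transfected cells with DMSO and 100% = empty-vector control cells with DMSO; inhibition shows as a rise in luminescence from relieved DAX1 repression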
# AHR act: AHR activators, primary screen, cell-based, luminescence, luciferase reporter, human; 320,000 compounds, 2.5% hits; AHR-responsive luciferase reporter cells; Aryl hydrocarbon receptor (Homo sapiens), P35869; activation, % at 5 µM; in the data active = activation above about 47%;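 note: 0% = vehicle wells and 100% = reference agonist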
# Target sequence (P35869 whole entry, looked up): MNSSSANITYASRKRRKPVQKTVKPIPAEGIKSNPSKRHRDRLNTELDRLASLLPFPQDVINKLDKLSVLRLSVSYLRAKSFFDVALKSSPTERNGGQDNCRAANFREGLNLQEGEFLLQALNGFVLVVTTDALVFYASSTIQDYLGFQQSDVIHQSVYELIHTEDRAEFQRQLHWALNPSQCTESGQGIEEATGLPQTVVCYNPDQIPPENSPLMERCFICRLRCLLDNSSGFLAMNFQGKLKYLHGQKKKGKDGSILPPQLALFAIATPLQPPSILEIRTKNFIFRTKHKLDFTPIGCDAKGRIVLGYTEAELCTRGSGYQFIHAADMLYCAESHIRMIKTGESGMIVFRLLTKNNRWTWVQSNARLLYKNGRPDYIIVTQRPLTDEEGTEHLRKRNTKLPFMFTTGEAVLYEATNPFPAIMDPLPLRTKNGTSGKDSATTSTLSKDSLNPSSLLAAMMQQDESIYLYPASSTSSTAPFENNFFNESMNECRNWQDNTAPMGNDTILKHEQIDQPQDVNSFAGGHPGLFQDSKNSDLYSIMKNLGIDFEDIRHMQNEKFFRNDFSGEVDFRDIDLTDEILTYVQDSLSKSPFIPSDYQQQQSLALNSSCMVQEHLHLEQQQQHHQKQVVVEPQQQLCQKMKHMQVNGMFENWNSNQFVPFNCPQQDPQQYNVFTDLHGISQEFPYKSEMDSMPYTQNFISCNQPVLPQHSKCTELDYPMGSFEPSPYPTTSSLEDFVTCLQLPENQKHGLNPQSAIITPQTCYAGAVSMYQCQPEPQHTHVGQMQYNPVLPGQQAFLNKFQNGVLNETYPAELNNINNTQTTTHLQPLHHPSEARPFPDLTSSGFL
# An asterisk follows results filed as active; ? = inconclusive; · = no result given. A selection: hits, their analogues and other compounds. The true share with any hit is near 5.9%.
SMILES,HSF1 inh,HSF1 activator,FXN GAA850 act,HSP90 refold inh,DAX1 inh,AHR act
CC(NC(=O)/C(C#N)=C/c1ccc(N2CCOCC2)cc1)c1ccccc1 (stereo not given),-11,4,0,5,-1,47*
CCn1c2ccccc2c2cc(NC(=O)COC(=O)c3ccc(O)cc3)ccc21,6,20,1,·,0,40
O=C(Nc1ccccn1)c1ccc(=O)[nH]n1,-3,-16,-1,0,0,1
O=[N+]([O-])c1ccc2nc(SCc3cn4cc(Cl)ccc4n3)[nH]c2c1,10,13,1,-1,0,78*
Cc1cc(C)c2[nH]c(=O)c(CN(Cc3ccco3)C(=S)NCC3CCCO3)cc2c1 (stereo not given),41,70*,1,4,0,28
COc1ccc(CN2C(=O)c3cccc4cccc(c34)C2=O)cc1,-4,-11,1,0,2,2
O=C(NC(=S)Nc1ccc2c(c1)OCO2)c1ccc(Cl)cc1,15,38,4,-5,3,53*
C[N+](C)(C)c1ccc(/C=N/Nc2nc(Cl)c(C#N)c(Cl)c2Cl)cc1,36,40,-1,2,0,11
COc1ccc(-c2cn3ccc4ccccc4c3n2)cc1,8,24,6,5,2,48*
COc1ccc(S(=O)(=O)Nc2cc(Sc3ncn[nH]3)c(O)c3ccccc23)cc1,·,·,·,76*,·,·
Cc1ccc(C(=O)Nc2oc(-c3ccccc3)cc2C#N)cc1,-15,1,0,5,0,56*
CN1C(=O)[C@H]2[C@@H](c3ccc(C(F)(F)F)cc3)N[C@]3(CCCN(Cc4ccc(C(F)(F)F)cc4)C3=O)[C@H]2C1=O,·,·,-2,·,1,·
Oc1cccc(Nc2nc(O)c(/C=C3\C=Nc4ccccc43)s2)c1,·,·,-2,-2,-1,23
COc1ccc(F)cc1C(=O)C1CCCN(Cc2cccn2-c2cccnc2)C1 (stereo not given),-1,9,-4,1,0,52*
Nc1c2c(nc3ccc(Br)cc13)N(c1ccccc1)CC2,·,·,7,-1,-1,76*
Cc1cc(C)cc(C(=O)NC(=S)Nc2ccc3c(c2)OCCO3)c1,71,122*,4,2,0,16
COc1ccc(S(=O)(=O)Nc2cccc3c2O[C@H](CN(C)S(=O)(=O)c2cn(C)cn2)[C@@H](C)CN([C@H](C)CO)C3=O)cc1,·,·,2,·,1,0
CC(=O)C1N=NCC1c1ccccc1 (stereo not given),·,·,0,·,-1,·
CCc1ccc(-c2c(C)sc(NC(C)=O)c2C(N)=O)cc1,-18,-8,2,3,1,-1
O=c1cc(-c2ccccc2)oc2cccc(O)c12,·,·,2,·,4.9*,·
Cn1c(N)c(C(=O)COC(=O)c2ccc(OC(F)F)cc2)c(=O)n(C)c1=O,·,·,3,·,0,0
COc1ccc(/C=C(\C#N)C(=O)Nc2cc(C)c(Cl)cc2OC)cc1O,-64*,-74,3,5,2,22
COc1cc(NC(=O)c2cccc(Cl)c2)c(OC)cc1NC(=O)CN1CCOCC1,-3,4,-2,-1,-2,63*
O=C(COC(=O)/C=C/c1cccc(C(F)(F)F)c1)Nc1ccc(Cl)cn1,·,·,2,·,1,2
S=C(Nc1ccc2c(c1)OCO2)Nc1ccc2c(c1)OCO2,-2,-1,2,4,2,68*
SMILES,HSF1 inh,HSF1 activator,FXN GAA850 act,HSP90 refold inh,DAX1 inh,AHR act
O=[N+]([O-])c1ccc2nc(SCc3cn4ccccc4n3)[nH]c2c1,10,12,3,0,0,31
O=c1c(Cc2c(F)cccc2Cl)c(O)ccn1CCCn1ccnc1,-7,-2,4,5,4.3*,12
COc1ccc(OC)c(CN2CCN(C(=O)CNC(=O)c3ccccc3F)CC2)c1,·,·,0,·,1,1
O=C(NNC1=Nc2ccccc2SC1)c1ccccc1F,4,4,0,2,-4,56*
COc1ccc(Nc2nccc3c2ncn3C)cc1,-5,-4,5,·,1,-4
COC(=O)[C@H](C)N(Cc1ccc(Cl)c(Cl)c1)S(=O)(=O)CCNC1CCCC1,·,·,-1,·,0,·
COc1ccc(Cc2nc(=S)[nH][nH]2)cc1Br,5,14,2,0,4.5*,3
COc1ccccc1OCC(=O)Nc1ccc(S(=O)(=O)N2CCCC2)cc1,-62*,-70,-2,2,1,1
CC(=O)c1ccc(NC(=O)c2ccc(C)c(Br)c2)cc1,32,56*,6,-1,3,-5
COc1ccc(OC)c(N=c2oc3cc(O)ccc3cc2C(N)=O)c1,23,31,0,-2,0,4
CCOC(=O)C(=Cc1ccc(F)cc1)C(=O)OCC,122,126*,·,1,·,0
Oc1ccc(-c2nc3ccccn3c2NCc2ccc3c(c2)OCO3)cc1,·,·,0,-3,0,71*
NC(=O)c1ccccc1OCC(=O)Nc1ccc(Cl)c(Cl)c1,50,91*,4,4,5.8*,44
CCN(CC)CC(=O)Nn1c(C)nc2c(ncn2-c2ccccc2)c1=O,-6,2,0,-1,1,3
Cc1cc(N/C=C\c2nnnn2-c2ccccc2)no1,4,-7,2,-4,1,69*
N=c1c2c(-c3ccccc3)c(-c3ccccc3)n(Cc3ccco3)c2ncn1CCCN1CCOCC1,49,102*,7,1,0,-3
CCN(C(=O)COC(=O)c1nccnc1N)c1cccc2ccccc12,·,·,1,·,0,-1
CC(C)C(=O)Nc1c(-c2ccccc2Cl)c(=O)c2ccccc2n1C,6,5,-2,9,0,·
COc1ccccc1OCCn1cc(/C=N/NC(N)=S)c2ccccc21,3,7,-1,12,-1,69*
COc1cc(NC(=O)c2cccc(Cl)c2)c(OC)cc1NC(=O)CN1CCCCC1,-2,0,1,-4,-1,71*
O=C(NC1=NCCS1)c1ccc(OCC2CCCO2)cc1 (stereo not given),-1,37,5,9,1,15
Cc1ccc(C)c(CSC2=NCCN2C(=O)c2cccs2)c1,-7,1,-1,-2,0,3
CCOC(=O)C1(CC2CC2)CCN(S(=O)(=O)/C=C/c2ccccc2)CC1,5,7,-2,1,1,-2
